Structures can show the parent of a compound that is named as a salt.
Columns and labels:
Assay in all cases: Euclidean distance of Cell Painting phenotypic profile (signed KS, 77 features) to DMSO centroid (dimensionless distance); 5 or 10 uM (library dependent); higher = stronger phenotypic change vs DMSO (phenoactivity)
Conditions in all cases: 48 h
[1] = test system: 786-O
In short: (§1)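 Five cancer lines, together with a healthy fibroblast line, received library compounds for 48 h at a library-dependent 10 or 5 uM and 0.1% DMSO final. Harmony then derived 77 features from confocal 20X images (9 fields/well) of the stained cells, scoring each as a signed Kolmogorov-Smirnov statistic against same-plate vehicle wells. After plate-position correction, correlation weighting and replicate averaging at the top dose, phenoactivity was taken as each profile's Euclidean distance to the median vehicle profile.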

[2] = test system: A549
In short: as §1

[3] = test system: DU145
In short: as §1

[4] = test system: FB
In short: as §1

[5] = test system: HEPG2
In short: as §1

[6] = test system: OVCAR4
In short: as §1

Compound	Euclidean distance [1]	Euclidean distance [2]	Euclidean distance [3]	Euclidean distance [4]	Euclidean distance [5]	Euclidean distance [6]
CC1(C)[C@@H](O)CC[C@]2(C)[C@H]3C(=O)C=C4[C@@H]5C[C@@](C)(C(=O)O)CC[C@]5(C)CC[C@@]4(C)[C@]3(C)CC[C@@H]12 [Enoxolone]	1.06	0.933	0.631	0.901	0.41	1.32
CO/N=C(/C(=O)N[C@@H]1C(=O)N2C(C(=O)OCOC(=O)C(C)(C)C)=C(C)CS[C@H]12)c1csc(N)n1 [Cefetamet pivoxil hydrochloride]	1.66	1.04	1.11	0.939	0.729	0.914
Cc1cn[nH]c1 [Fomepizole]	0.803	0.542	1.4	0.868	1.97	0.897
CC(=O)Nc1ccc(CC(=O)O)cc1 [Actarit]	1.12	0.862	0.902	1.09	0.464	0.872
Cc1ccc(Cl)cc1N(CC(=O)Nc1c(F)cccc1F)S(C)(=O)=O	0.896	1.9	0.886	0.614	0.565	0.763
CC1=NN(c2ccc(C)c(C)c2)C(=O)/C1=N\Nc1cccc(-c2cccc(C(=O)O)c2)c1O [Eltrombopag]	2.4	1.81	3.38	2.71	3.89	2.45
CC(C)(C)NS(=O)(=O)c1cncc(-c2cc(F)c3nc(N)nn3c2)c1	0.676	0.836	1.2	1.61	0.94	1.09
CCC[C@@H](C=O)NC(=O)[C@H](CC(C)C)NC(=O)[C@H](CC(C)C)NC(=O)OCc1ccccc1	5.22	4.01	5.17	4.63	4.52	5.15
NC(=O)[C@@H]1CC[C@@H]2CN1C(=O)N2OS(=O)(=O)O [Avibactam sodium]	1.03	0.85	0.722	0.925	0.607	1.24
O=C(N[C@H](CO)[C@H](O)c1ccc([N+](=O)[O-])cc1)C(Cl)Cl [Chloramphenicol]	1.22	1	1.35	0.994	0.584	1.3
NS(=O)(=O)c1cc2c(cc1Cl)N=C(CSCc1ccccc1)NS2(=O)=O [Benzthiazide]	1.33	1.17	1.06	1.18	1.62	1.62
O=P(O)(O)OC(Cn1cncn1)(Cn1cncn1)c1ccc(F)cc1F [Fosfluconazole]	1.39	0.635	1.39	0.872	0.852	1.23
O=c1c(-c2ccc(O)cc2)coc2cc(O)ccc12 [Daidzein]	0.746	0.736	0.716	0.782	0.606	1.13
C1N2CN3CN1CN(C2)C3 [Methenamine]	1.23	0.437	0.592	0.896	0.586	1.2
O=C(CSc1nc2c(c(=O)n1-c1ccccc1)SCC2)Nc1ccc(-c2ccccc2)cn1	1.36	1.81	1.11	0.832	1.42	0.588
C[C@]12CCC3=C4CCC(=O)C=C4CC[C@H]3[C@@H]1CC[C@@]2(O)CC#N [Dienogest]	1.53	0.862	1.61	1.08	1.12	1.39
CC#CC(=O)N1CC[C@@H](n2c(=O)n(-c3ccc(Oc4ccccc4)cc3)c3c(N)ncnc32)C1 [ONO-4059 (GS-4059) hydrochloride]	1.09	0.871	1.8	1.99	0.863	0.627
Nc1nc(Cl)nc2c1ncn2[C@@H]1O[C@H](CO)[C@@H](O)[C@@H]1F [Clofarabine]	3.26	2.36	2.96	3.41	3.02	3.09
O=C(O[C@@H]1C[C@@H]2C[C@H]3C[C@H](C1)N2CC3=O)c1c[nH]c2ccccc12 [Dolasetron Mesylate]	1.12	0.793	0.963	1.17	0.558	1.22
CCC[C@H](NC(=O)/C(C#N)=C/c1cccc(Br)n1)c1ccccc1 [Degrasyn (WP1130)]	5.15	4.08	4.95	2.59	1.66	4.93
Cc1ccc(C(=O)Nc2cccc(C(F)(F)F)c2)cc1Nc1nc(-c2cccnc2)nc2c1cnn2C	3.33	3.93	3.91	1.82	3.78	1.46
CCCCC(F)(F)[C@@]1(O)CC[C@H]2[C@@H](CC(=O)[C@@H]2CCCCCCC(=O)O)O1 [Lubiprostone]	1.06	1.09	1.21	1.29	0.966	1.1
Cc1cc2ncc(C(=O)NCC(C)(C)NCC(=O)N3CCC[C@H]3C#N)cn2n1 [Anagliptin]	1.08	1.14	1.17	1.29	0.393	1.17
Cc1cc(OCCCS(C)(=O)=O)cc(C)c1-c1cccc(COc2ccc3c(c2)OC[C@H]3CC(=O)O)c1	1.05	1.02	1.26	2.38	1	1.88
COC(=O)c1cc(OC)c2c(c1-c1c(CO)cc(OC)c3c1OCO3)OCO2 [Bicyclol]	1.47	0.509	2.55	0.898	1.1	1.06
